Some of the results follow. The true hit rate is not given.
Biological target: furin, P09958
Assay: furin cleavage Z-score vs untreated control; higher = more cleavage, active = 3.5 or more, inactive = 1 or less, 8 variable residues between constant flanks
How it was run: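 In 50 mM HEPES pH 7.5 with CaCl2 and NaCl, purified furin was incubated with bead-anchored 8-mer peptide–cDNA fusions at 1:10 enzyme:substrate in 0.01 ml. Incubation times were 7.5, 15 and 30 min. DNA set free by cleavage was adapter-tagged by PCR and sequenced, with read counts taken as abundance. Log counts relative to furin-free reactions, after lowess adjustment and median absolute deviation scaling, form the cleavage Z-score.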

Chain of furin, P09958 (P09958 whole entry): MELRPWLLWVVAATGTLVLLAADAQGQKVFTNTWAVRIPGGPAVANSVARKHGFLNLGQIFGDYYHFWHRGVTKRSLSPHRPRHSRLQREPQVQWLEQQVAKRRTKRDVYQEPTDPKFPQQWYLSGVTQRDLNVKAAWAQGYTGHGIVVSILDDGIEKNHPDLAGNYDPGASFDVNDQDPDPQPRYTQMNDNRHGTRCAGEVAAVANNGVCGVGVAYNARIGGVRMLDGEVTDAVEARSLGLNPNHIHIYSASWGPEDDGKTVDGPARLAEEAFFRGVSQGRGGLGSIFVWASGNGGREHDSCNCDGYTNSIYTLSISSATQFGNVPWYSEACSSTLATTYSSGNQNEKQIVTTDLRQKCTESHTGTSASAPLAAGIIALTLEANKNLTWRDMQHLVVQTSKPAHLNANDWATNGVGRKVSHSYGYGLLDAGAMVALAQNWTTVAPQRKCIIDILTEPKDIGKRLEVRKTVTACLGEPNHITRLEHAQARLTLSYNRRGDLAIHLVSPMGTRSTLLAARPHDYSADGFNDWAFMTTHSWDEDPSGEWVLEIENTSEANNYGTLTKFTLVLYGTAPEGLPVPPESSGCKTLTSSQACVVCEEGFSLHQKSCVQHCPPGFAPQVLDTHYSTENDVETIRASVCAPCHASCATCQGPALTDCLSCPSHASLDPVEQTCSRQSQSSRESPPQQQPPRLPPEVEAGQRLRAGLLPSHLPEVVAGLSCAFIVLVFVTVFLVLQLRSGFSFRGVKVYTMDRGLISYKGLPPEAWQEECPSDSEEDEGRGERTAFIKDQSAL

CAKMIGGHYVAGNASASA [HC624]
furin cleavage Z-score (7.5 min): -0.495 (inactive)
furin cleavage Z-score (15 min): -0.0648 (inactive)
furin cleavage Z-score (30 min): -0.0572 (inactive)

CACGSVFLVGAGNASASA [HC301]
furin cleavage Z-score (7.5 min): -1.62 (inactive)
furin cleavage Z-score (15 min): -1.91 (inactive)
furin cleavage Z-score (30 min): -1.35 (inactive)

CAEVVTSTWIAGNASASA [HC2244]
furin cleavage Z-score (7.5 min): 0.57 (inactive)
furin cleavage Z-score (15 min): 0.293 (inactive)
furin cleavage Z-score (30 min): 0.802 (inactive)

CAEQPCHRPSAGNASASA [HC2342]
furin cleavage Z-score (7.5 min): -1.24 (inactive)
furin cleavage Z-score (15 min): 2.02
furin cleavage Z-score (30 min): -0.236 (inactive)

CAEREISVPAAGNASASA [HC1293]
furin cleavage Z-score (7.5 min): -0.452 (inactive)
furin cleavage Z-score (15 min): -1.55 (inactive)
furin cleavage Z-score (30 min): -0.526 (inactive)

CAGQLDLSGWAGNASASA [HC1642]
furin cleavage Z-score (7.5 min): -0.176 (inactive)
furin cleavage Z-score (15 min): 0.869 (inactive)
furin cleavage Z-score (30 min): 0.13 (inactive)

CALRRRRKRYAGNASASA [FS-944]
furin cleavage Z-score (7.5 min): 11.8 (active)
furin cleavage Z-score (15 min): 14.5 (active)
furin cleavage Z-score (30 min): 10.2 (active)

CARRRRNKRYAGNASASA [FS-1403]
furin cleavage Z-score (7.5 min): 12.8 (active)
furin cleavage Z-score (15 min): 14.4 (active)
furin cleavage Z-score (30 min): 10.6 (active)

CAEETTPCSGAGNASASA [HC1972]
furin cleavage Z-score (7.5 min): -1.3 (inactive)
furin cleavage Z-score (15 min): -1.71 (inactive)
furin cleavage Z-score (30 min): -0.823 (inactive)

CATTPCSRSWAGNASASA [HC1893]
furin cleavage Z-score (7.5 min): 0.791 (inactive)
furin cleavage Z-score (15 min): 0.627 (inactive)
furin cleavage Z-score (30 min): -0.432 (inactive)

CAPLRDWAHNAGNASASA [HC638]
furin cleavage Z-score (7.5 min): 0.639 (inactive)
furin cleavage Z-score (15 min): 0.256 (inactive)
furin cleavage Z-score (30 min): 0.786 (inactive)

CASTPCSAHTAGNASASA [HC2578]
furin cleavage Z-score (7.5 min): -0.678 (inactive)
furin cleavage Z-score (15 min): -2.17 (inactive)
furin cleavage Z-score (30 min): 0.0661 (inactive)

CARKMRPARLAGNASASA [FS-1260]
furin cleavage Z-score (7.5 min): 3.41
furin cleavage Z-score (15 min): 4.23 (active)
furin cleavage Z-score (30 min): 4.92 (active)

CARHSRSQGAAGNASASA [FS-2948]
furin cleavage Z-score (7.5 min): -0.651 (inactive)
furin cleavage Z-score (15 min): 0.879 (inactive)
furin cleavage Z-score (30 min): -0.497 (inactive)

CARKVRDKISAGNASASA [FS-1961]
furin cleavage Z-score (7.5 min): -0.364 (inactive)
furin cleavage Z-score (15 min): -1.5 (inactive)
furin cleavage Z-score (30 min): 1.37

CARHSRQVLLAGNASASA [FS-2947]
furin cleavage Z-score (7.5 min): 0.717 (inactive)
furin cleavage Z-score (15 min): 2.58
furin cleavage Z-score (30 min): 2.14

CARKIRIKGIAGNASASA [FS-2558]
furin cleavage Z-score (7.5 min): 0.0544 (inactive)
furin cleavage Z-score (15 min): -0.85 (inactive)
furin cleavage Z-score (30 min): -1.75 (inactive)

CAFFCFAWYLAGNASASA [HC546]
furin cleavage Z-score (7.5 min): -1.2 (inactive)
furin cleavage Z-score (15 min): -0.615 (inactive)
furin cleavage Z-score (30 min): -0.815 (inactive)

CARKVREAYLAGNASASA [FS-2427]
furin cleavage Z-score (7.5 min): 5.91 (active)
furin cleavage Z-score (15 min): 6.8 (active)
furin cleavage Z-score (30 min): 7.91 (active)

CARKIRKKRLAGNASASA [FS-84]
furin cleavage Z-score (7.5 min): 9.24 (active)
furin cleavage Z-score (15 min): 9.01 (active)
furin cleavage Z-score (30 min): 7.01 (active)

CARKMRLGDAAGNASASA [FS-1728]
furin cleavage Z-score (7.5 min): 0.749 (inactive)
furin cleavage Z-score (15 min): 0.395 (inactive)
furin cleavage Z-score (30 min): -0.759 (inactive)

CARHSRKKRLAGNASASA [FS-1259]
furin cleavage Z-score (7.5 min): 8.52 (active)
furin cleavage Z-score (15 min): 11.2 (active)
furin cleavage Z-score (30 min): 9.02 (active)

CAELIEANLLAGNASASA [HC1273]
furin cleavage Z-score (7.5 min): -1.11 (inactive)
furin cleavage Z-score (15 min): -1.92 (inactive)
furin cleavage Z-score (30 min): 0.0877 (inactive)

CARYSRSSAAAGNASASA [FS-1811]
furin cleavage Z-score (7.5 min): 1.3
furin cleavage Z-score (15 min): 1.43
furin cleavage Z-score (30 min): 0.767 (inactive)

CARAARSLLQAGNASASA [FS-1679]
furin cleavage Z-score (7.5 min): 1.57
furin cleavage Z-score (15 min): 0.802 (inactive)
furin cleavage Z-score (30 min): 5.01 (active)

CARVVRELLQAGNASASA [FS-1805]
furin cleavage Z-score (7.5 min): 5.28 (active)
furin cleavage Z-score (15 min): 8.9 (active)
furin cleavage Z-score (30 min): 7.51 (active)

CARWGRFLLQAGNASASA [FS-3128]
furin cleavage Z-score (7.5 min): 0.358 (inactive)
furin cleavage Z-score (15 min): 1.41
furin cleavage Z-score (30 min): 0.253 (inactive)

CAWLAGLFYHAGNASASA [HC379]
furin cleavage Z-score (7.5 min): -1.56 (inactive)
furin cleavage Z-score (15 min): -0.299 (inactive)
furin cleavage Z-score (30 min): -1.72 (inactive)

CAPLEVIKGGAGNASASA [HC851]
furin cleavage Z-score (7.5 min): 1.06
furin cleavage Z-score (15 min): 0.444 (inactive)
furin cleavage Z-score (30 min): 0.579 (inactive)

CACHCGAEITAGNASASA [HC1175]
furin cleavage Z-score (7.5 min): -0.983 (inactive)
furin cleavage Z-score (15 min): -1.4 (inactive)
furin cleavage Z-score (30 min): -0.977 (inactive)

CAVFKRRRRSAGNASASA [FS-1101]
furin cleavage Z-score (7.5 min): 12.7 (active)
furin cleavage Z-score (15 min): 11.3 (active)
furin cleavage Z-score (30 min): 8.61 (active)

CAPAARRRRSAGNASASA [FS-1146]
furin cleavage Z-score (7.5 min): 11.4 (active)
furin cleavage Z-score (15 min): 10.2 (active)
furin cleavage Z-score (30 min): 8.82 (active)

CALAARGARLAGNASASA [FS-682]
furin cleavage Z-score (7.5 min): -1.17 (inactive)
furin cleavage Z-score (15 min): 0.199 (inactive)
furin cleavage Z-score (30 min): 0.619 (inactive)

CAPAARFKKFAGNASASA [FS-367]
furin cleavage Z-score (7.5 min): -0.438 (inactive)
furin cleavage Z-score (15 min): -0.599 (inactive)
furin cleavage Z-score (30 min): -0.45 (inactive)

CATALRRARSAGNASASA [FS-200]
furin cleavage Z-score (7.5 min): 1.48
furin cleavage Z-score (15 min): 0.619 (inactive)
furin cleavage Z-score (30 min): 0.983 (inactive)

CATAQRRRRSAGNASASA [FS-877]
furin cleavage Z-score (7.5 min): 8.41 (active)
furin cleavage Z-score (15 min): 7.47 (active)
furin cleavage Z-score (30 min): 6.08 (active)

CALAARRRRSAGNASASA [FS-264]
furin cleavage Z-score (7.5 min): 10.9 (active)
furin cleavage Z-score (15 min): 11 (active)
furin cleavage Z-score (30 min): 8.11 (active)

CAELEVVTSTAGNASASA [HC2272]
furin cleavage Z-score (7.5 min): -0.698 (inactive)
furin cleavage Z-score (15 min): -0.669 (inactive)
furin cleavage Z-score (30 min): -1.12 (inactive)

CAYEMEECSQAGNASASA [HC1789]
furin cleavage Z-score (7.5 min): 0.403 (inactive)
furin cleavage Z-score (15 min): -0.566 (inactive)
furin cleavage Z-score (30 min): 1.37

CANLLPAILSAGNASASA [HC1101]
furin cleavage Z-score (7.5 min): -0.111 (inactive)
furin cleavage Z-score (15 min): 0.993 (inactive)
furin cleavage Z-score (30 min): -0.0781 (inactive)

CANWSPTTALAGNASASA [HC323]
furin cleavage Z-score (7.5 min): -0.0824 (inactive)
furin cleavage Z-score (15 min): -0.415 (inactive)
furin cleavage Z-score (30 min): -0.513 (inactive)

CAAQLLRIPQAGNASASA [HC328]
furin cleavage Z-score (7.5 min): -1 (inactive)
furin cleavage Z-score (15 min): 1.5
furin cleavage Z-score (30 min): 0.847 (inactive)

CAMEECSTHLAGNASASA [HC1738]
furin cleavage Z-score (7.5 min): 0.958 (inactive)
furin cleavage Z-score (15 min): 0.401 (inactive)
furin cleavage Z-score (30 min): 0.22 (inactive)

From the supplement of paper PMC3545927
